# Assay results: PubChem BioAssay AID2685 (National Center for Advancing Translational Sciences (NCATS), 2010)
# In all, about 320,000 compounds went through this assay and about 2,100 (0.66%) were called active. Not shown: some 53% with an inconclusive outcome. The call rests on the fitted dose curve; in most records, active means well fitted inhibition curve with a large enough effect in the signal ratio, with a control signal flat (not every such curve was filed as active); inconclusive means small, poorly fitted or top-dose-only effect, or effect the other way, or a change in a side signal; inactive means flat fitted curve, though single readings scatter; the % refers to the signal ratio. This excerpt belongs to a sample that is enriched for actives.
# Assay: qHTS Assay for Lipid Storage Modulators in Drosophila S3 Cells;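 on cell number change: cells counted by Cell Tracker Red CMTPX staining in the red channel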; on lipid storage change, negative = inhibition: on the % scale 0 is the no-effect control and ±100 the full control effect
# Settings: BODIPY lipid droplet fluorescence, 18-24 h, cells fed with added oleic acid; cell number change: measured here: cell count max response; series mostly up to 46.1 µM; lipid storage change, negative = inhibition: at the top concentration
# Procedure, shortened: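 Laser-scanning cytometry quantifies lipid droplet accumulation (500–530 nm total intensity; droplet/cell object ratio) in oleic acid-fed (400 uM added) Drosophila S3 cells treated with a concentration series. 20 uM Triacsin C defined 100% inhibition.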
# Potency means the concentration at half of the fitted maximal effect.
Compound,"lipid storage change, negative = inhibition",cell number change,Potency,outcome
CSc1nc(-c2ccccc2)nc(C(Cl)Cl)n1,–,-22.1%,8.2 µM (active),–
CC(NC(=O)C1CCCCC1)C(=O)NC1=NCCS1 (centres undefined),–,-6.79%,20.6 µM (active),–
COc1ccc(CC(=O)Nc2cc(S(=O)(=O)N3CCCCC3)ccc2C)cc1OC,–,-3.08%,–,inactive
CCCCC(CC)C(=O)Oc1ccc(O)c(C(C)(C)C)c1 (centres undefined),–,-29.2%,25.9 µM (active),–
CCC(C)(C)NC(=O)C(c1ccc(F)cc1)N(CCOC)C(=O)CCC(=O)Nc1nccs1 (centres undefined),–,3.04%,14.6 µM (active),–
Cc1cccc(N2CC(C(=O)Nc3nnc(SCc4cccnc4)s3)CC2=O)c1 (centres undefined),0.993% (inactive),0.463%,–,–
COc1ccc(NC(=O)Nc2ccc3c(c2)CCC3)c(OC)c1,-7.77% (inactive),9.57%,–,–
COc1ccc(C(=O)NNC(=S)NC(=O)c2ccco2)cc1,–,1.44%,–,inactive
COC(=O)c1cc(OC)c(OC)cc1NCC(=O)Nc1ccc(C)cc1,4.61% (inactive),-5.98%,–,–
CC(C)CCNC(=O)CN(CC1CCCO1)C(=O)CCC(=O)Nc1nccs1 (centres undefined),22.3% (inactive),9.95%,–,–
Cc1cc(Cl)ccc1NC(=S)NCCCN1CCCC1=O,18.7% (inactive),7.04%,–,–
CN(C)c1ccc(/C=C/C(=O)c2ccccc2O)cc1,-9.67% (inactive),–,–,–
Cc1cccn2c(CN3CCCC(c4ccccc4)C3)c(C(=O)N3CCOCC3)nc12 (centres undefined),–,-15.3%,–,inactive
S=C1NC2=C(CCCC2)C2(CCCCC2)N1,3.68% (inactive),0.876%,–,–
COc1ccccc1C1C(C#N)=C(N)N(c2cccnc2)C2=C1C(=O)CC(C)(C)C2 (centres undefined),-0.0654% (inactive),-3.09%,–,–
COc1cc(/C=C2\SC(=S)N(CCCCC(=O)O)C2=O)ccc1OS(=O)(=O)c1ccc(C)cc1,–,-25.4%,20.6 µM (active),–
CCCCC1C2C(=O)N(c3ccc(C)cc3)C(=O)C2ON1c1ccccc1 (centres undefined),0.528% (inactive),7.09%,–,–
Cc1cnc(C(=O)NNC(=O)c2ccc(Br)cc2)cn1,–,–,–,inactive
COCCn1ccc2c(OCC(=O)NCc3ccccc3)cccc2c1=O,-25.1% (inactive),-6.52%,–,–
CCOC(=O)C(=CNc1ccc(C(F)(F)F)cc1)C(=O)OCC,9.49% (inactive),11.9%,–,–
CCOC(=O)NCc1ccc2[nH]c(C)cc2c1,-10.1% (inactive),16.1%,–,–
O=C(CSc1ncnc2ccccc12)Nc1cccc(S(=O)(=O)N2CCOCC2)c1,–,–,–,inactive
O=C1[C@@H]2Cc3c([nH]c4ccccc34)C(c3ccc([N+](=O)[O-])cc3)N2C(=O)CN1C1CC1 (some centres undefined),12.4% (inactive),5.54%,–,–
Cc1cc(NS(=O)(=O)c2ccc(NC(=O)CCCC(=O)O)cc2)nc(C)n1,–,-5.64%,–,inactive

Compound,"lipid storage change, negative = inhibition",cell number change,Potency,outcome
Cc1ccc(CSc2ncnc3c2cnn3-c2ccc(C)cc2)cc1,-9.41% (inactive),-6.49%,–,–
COc1ccc2nc(SCc3ccccc3C)nc(C)c2c1,-4.04% (inactive),-12.5%,–,–
Cn1c(=O)c2c(nc(NCc3ccco3)n2CCc2ccccc2)n(C)c1=O,–,-22.9%,11.6 µM (active),–
O=[N+]([O-])c1ccc(N2CCOCC2)cc1NCCCO,6.02% (inactive),7.85%,–,–
COc1ccc(C)cc1NS(=O)(=O)c1ccc2c(c1)N(C)CCO2,–,6.6%,20.6 µM (active),–
CC12CN3CC(C)(CN(C1)C3c1ccccc1F)C2 (centres undefined),4.33% (inactive),–,–,–
COc1ccc(S(=O)(=O)N2CCCC2)c2ccccc12,4.12% (inactive),12.2%,–,–
CCCCCCCCCCOC(=O)c1csc2nnsc12,2.92% (inactive),6.22%,–,–
O=C(O)CC(C(=O)Nc1ccc(Cl)c(Cl)c1)C1CCCO1 (centres undefined),–,12.1%,20.6 µM (active),–
O=C(Nc1cccc([N+](=O)[O-])c1)c1ccccc1,–,-11.6%,–,inactive
CCOC(=O)c1oc2ccccc2c1COC(=O)CNC(=O)c1ccccc1,-1.38% (inactive),-8.09%,–,–
O=C(CCc1nc2ccccc2c(=O)[nH]1)NCCN1C(=O)S/C(=C\c2ccc(Cl)cc2Cl)C1=O,–,1.43%,–,inactive
N#Cc1ccc(C(=O)OCCCc2cc3ccccc3c(=O)o2)cc1,9.51% (inactive),18%,–,–
Cc1c(CC(=O)O)c(=O)oc2cc3c(cc12)CCC(C)(C)O3,0.884% (inactive),4.46%,–,–
CCn1cc(C(=O)NCCCN(CC(C)C)CC(C)C)c(=O)c2cc(S(=O)(=O)N3CCOCC3)ccc21,–,21.3%,–,inactive
CSC(=NC1CCCCC1)NS(=O)(=O)c1ccccc1,-23.2% (inactive),–,–,–
CCN1c2ccccc2S(=O)(=O)c2ccccc21,–,-15.5%,1.84 µM (active),–
CCc1ncc(CN2CCCC(C(=O)Nc3cccc(-c4ccc(F)cc4)c3)C2)cn1 (centres undefined),–,-24.6%,20.6 µM (active),–
O=C(CN1CCN(c2ccc(O)cc2)CC1)Nc1cc(S(=O)(=O)N2CCCCC2)ccc1Cl,10.5% (inactive),21%,–,–
COC(=O)c1ccc(-c2noc(CN3C[C@H]4CC[C@H]3C4)n2)cc1,10.7% (inactive),-0.0392%,–,–
COc1cccc(C2/C(=C(/O)c3ccc4c(c3)CC(C)O4)C(=O)C(=O)N2CC2CCCO2)c1 (centres undefined),–,14.4%,–,inactive
O=C(NCC1COc2ccccc2O1)c1cccc(S(=O)(=O)N2CCCCC2)c1 (centres undefined),–,-15.1%,2.06 µM (active),–
CS(=O)(=O)N(CC(=O)N/N=C/c1ccco1)c1ccccc1Br,–,2.71%,–,inactive
COc1ccc([C@@H]2[C@@H]3C(=O)N(C(C)(C)C)C(=O)[C@@H]3[C@]3(C)C(=O)N(c4ccc(C(F)(F)F)cc4)C(=O)N23)cc1,–,14.7%,–,inactive

Compound,"lipid storage change, negative = inhibition",cell number change,Potency,outcome
Cc1ccc(-c2cc(-c3ccccc3)c(C#N)c(Br)n2)cc1,–,-11.3%,–,inactive
NNC(=O)c1csc(-c2ncc(C(F)(F)F)cc2Cl)n1,10.2% (inactive),17.7%,–,–
CC(=O)C(Cc1ccccc1)NC(=O)COC(=O)CCN1C(=O)C2CC=CCC2C1=O (centres undefined),11% (inactive),7.02%,–,–
O=C(CSc1ncnc2c1nnn2Cc1ccc(F)cc1)NC1CCCCC1,–,-16.3%,20.6 µM (active),–
CCCCOC(=O)c1ccc(Nc2ncnc3nc[nH]c23)cc1,23.4% (inactive),2.99%,–,–
Cc1ccsc1C(=O)OCC(=O)NC1CCS(=O)(=O)C1 (centres undefined),-5.35% (inactive),0.0545%,–,–
Cc1ccc2occ(/C=N/NC(=O)c3ccccc3O)c(=O)c2c1,–,1.16%,–,inactive
COC(=O)c1ccc(COC(=O)C2CC(O)CN2S(=O)(=O)c2ccc([N+](=O)[O-])cc2)cc1 (centres undefined),-0.843% (inactive),2.24%,–,–
CN(C)C(CNC(=O)CN1C(=O)NC2(CCc3ccccc32)C1=O)c1ccco1 (centres undefined),13% (inactive),6.97%,–,–
CC(C)Sc1nc2c(cnn2-c2ccc(F)cc2)c(=O)[nH]1,–,–,–,inactive
Cc1oc(C(=O)O)cc1COc1cccc2ccccc12,16.2% (inactive),16.3%,–,–
CCOc1ccc(NC(=O)CCC(=O)NNC(=O)c2ccco2)cc1,18.2% (inactive),–,–,–
O=C(NCCN1CCOCC1)c1ccc(CS(=O)c2ccccc2Cl)o1 (centres undefined),–,-8.85%,4.11 µM (active),–
CCNC(=O)CN(CCc1ccccc1)S(C)(=O)=O,-19.8% (inactive),-1.75%,–,–
COc1ccc(C(=O)NCC(=O)NCCc2c[nH]c3ccccc23)cc1OC,5.27% (inactive),7.36%,–,–
Cc1ccc(N2C(=O)N3[C@H](c4cccc(C)c4)[C@@H]4C(=O)N(Cc5ccccc5)C(=O)[C@@H]4[C@]3(C)C2=O)cc1,–,-18.1%,–,inactive
CCCCc1nc2ccccc2c(=O)n1NC(=O)c1c(O)c2ccccc2n(C)c1=O,-12.5% (inactive),-2.66%,–,–
CSc1cccc(NC(=O)C2CC(=O)N(Cc3ccccc3)C2)c1 (centres undefined),6.25% (inactive),8.1%,–,–
CC(Sc1ccccc1)C(=O)N1CCN(S(=O)(=O)c2cccc(Br)c2)CC1 (centres undefined),–,–,–,inactive
Cc1ccc(Cl)c(OCCCCN(C)Cc2ccccc2)c1,-10.2% (inactive),-11.3%,–,–
O=C(Nc1ccccn1)c1onc2c1CCCC2,0.434% (inactive),–,–,–
Cc1cc(Cl)ccc1NC(=O)CN1CCN(C(=O)c2ccco2)CC1,–,2.78%,4.61 µM (active),–
Oc1c(N=Nc2ccc(F)cc2)ccc2ccccc12,–,-26.4%,4.11 µM (active),–
CCOC(=O)C1CCCN(C(=O)c2cc3ncc(Br)cn3n2)C1 (centres undefined),–,5.95%,–,inactive

Compound,"lipid storage change, negative = inhibition",cell number change,Potency,outcome
Cc1ccc(N2CC(NC(=O)C(=O)c3c[nH]c4ccccc34)CC2=O)cc1C (centres undefined),–,20.5%,–,inactive
COc1ccc(OCC(=O)N/N=C/C2CC=CCC2)cc1 (centres undefined),24.9% (inactive),-11.3%,–,–
O=C(NCC1CCCCC1)c1ccccc1[N+](=O)[O-],-19.7% (inactive),5.77%,–,–
CS(=O)(=O)c1ccc2sc(NC(=O)c3cc4ccccc4o3)nc2c1,–,-15.1%,–,inactive
O=C(Oc1ccc(Cl)c2cccnc12)N1CCCCCC1,2.39% (inactive),0.575%,–,–
CN(C)S(=O)(=O)c1ccc(N2CCCC2)c(C(=O)Nc2ccccc2F)c1,14.2% (inactive),25.2%,–,–
COc1cc(C=O)ccc1OCC(=O)Nc1ccccc1N1CCOCC1,–,-24.3%,2.59 µM (active),–
CC(C(=O)Nc1ccc2c(c1)OCCO2)N(C)Cc1c(F)cccc1Cl (centres undefined),4.33% (inactive),–,–,–
S=C(Nc1ccccn1)NC1CCCCC1,22.6% (inactive),-4.33%,–,–
COc1ccc(-c2cc3cc(C(=O)O)ccn3c2C(=O)c2ccccc2)cc1,-4.15% (inactive),2.31%,–,–
Cc1ccc(C(=O)N2CCN=C2SCc2ccc([N+](=O)[O-])cc2)cc1,15.5% (inactive),4.98%,–,–
CCN(CC)S(=O)(=O)c1ccc(C(=O)NCCOC(=O)c2ccc(F)cc2F)cc1,–,–,4.61 µM (active),–
Cc1cc(NC(=O)CSc2ncnc3sc(C)c(C)c23)no1,–,–,–,inactive
COC(=O)[C@@]12CCCCN1[C@H](c1ccc(SC3CCCCC3)cc1)[C@H]1C(=O)N(C)C(=O)[C@H]12,–,–,–,inactive
CC(=O)c1ccc(NC(=O)c2ccc(CSc3ccccc3)o2)cc1,15.1% (inactive),3.7%,–,–
CC12CN3CC(C)(CN(C1)C3c1ccc(Cl)cc1)C2 (centres undefined),-3.46% (inactive),-7.54%,–,–
O=C(CCNC(=O)c1ccccc1Cl)Nc1nc2ccccc2s1,–,9.97%,–,inactive
Cc1ccc(N/C(CSC(N)=O)=N/S(=O)(=O)c2ccccc2)cc1,–,–,16.4 µM (active),–
Cc1c(C(=O)NCCC2=CCCCC2)oc2ccc(S(=O)(=O)N3CCOCC3)cc12,16.1% (inactive),-13.3%,–,–
Cc1cccc2cc(COC(=O)C3CCCCC3)c(=O)[nH]c12,22.2% (inactive),10.5%,–,–
CCCCn1c(=O)[nH]c(=O)c2c1nc(-c1ccc(-c3ccc(F)cc3)o1)n2C,26% (inactive),10.6%,–,–
O=C1c2ccccc2-c2c1cccc2C(=O)N(CCO)CCO,–,-9.84%,25.9 µM (active),–
